High-throughput results (PubChem BioAssay)
ATXN viability – Viability Counterscreen for Primary qHTS for Inhibitors of ATXN expression; S2 cells (HEK-293 line with an ATXN2-luciferase reporter) viability, CellTiter-Fluor protease fluorescence, 24 h; actives 0.49% (n = 400,000); Potency, µM (doses to about 56.7 µM), hits mostly cytotoxic; also: potency is read from the fitted curve at half-maximal effect; nearly all actives have a fitted effect of over 40% in size
HepG2 tox – qHTS for Inhibitors of TGF-b: Cytotox Counterscreen; HepG2 CAGA-GFP viability, ATP luminescence, 18 h; Potency, µM (top dose mostly 46.1 µM), for inactives: top-dose activity change, negative = cytotoxicity, usual class: cytotoxic; actives 0.76% (n = 410,000); also: potency is read from the fitted curve at half-maximal effect
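CellTiter-Glo luminescence gave cytotoxicity after 18 hours at 37 degrees C. The cells were HepG2 CAGA-GFP in 1% FBS DMEM, stimulated with 500 pg/mL TGF-beta after compound addition. %Activity was normalised to no-cell wells (complete cell-killing) and DMSO (no toxicity), and curves were fitted and classified.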
TGFb inhibitor – qHTS for Inhibitors of TGF-b. HepG2 CAGA-GFP TGF-b/SMAD3 reporter, GFP fluorescence, 18 h; TGF-beta stimulated, 500 pg/mL final. Potency, µM (series often up to 46.1 µM), for inactives: at the highest dose activity, negative = inhibition, usual class: inhibitors. actives 1.2% (n = 410,000). AID 588855, 2011; also: potency is read from the fitted curve at half-maximal effect; % is scaled to controls: 0 for no effect and ±100 for the full control effect; nearly all actives have a fitted effect of over 65% in size
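Smad-responsive CAGA-GFP expression was quantified in HEPG2 cells exposed to compounds and 500 pg/mL final TGF-beta for 18 h at 37 degrees C; unstimulated wells defined full inhibition.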
LDHA block – qHTS assay for inhibitors of human lactate dehydrogenase; L-lactate dehydrogenase A chain (Homo sapiens), P00338; purified LDHA, NADH/diaphorase-resazurin fluorescence; hits give low values; activity change, % (values are at about 110 or 230 µM); actives 0.15% (n = 480,000); AID 1347041, 2019; in the data active = activity change below about -30%; inconclusive = mostly about -25% to -30%;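 also: plate controls were DMSO wells for no effect and wells without enzyme for full effect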
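LDH5 2 nM; NADH 0.06 mM, pyruvate 0.2 mM; 200 mM Tris pH 7.4, EDTA, Tween-20; 5 min RT. Detection: diaphorase 0.133 mg/mL + resazurin 37 µM, fluorescence ex540/em590 at 0 and 20 min; normalized to enzyme-free and DMSO wells.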
ATXN2 expr inh – Primary qHTS for Inhibitors of ATXN expression. Potency, µM (top dose mostly 57 µM), inactives show at the top dose activity change, negative = inhibition, most hits filed as inhibitors. AID 1745845, 2022. actives 0.72% (n = 360,000). HEK-293 ATXN2-luciferase reporter, luminescence, 24 h; also: potency is read from the fitted curve at half-maximal effect; % is scaled to controls: 0 for no effect and ±100 for the full control effect; nearly all actives have a fitted effect of over 55% in size
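ATXN2-luciferase reporter cells (luciferase flanked by upstream and downstream ATXN2 gene portions) were treated 24 h at 37 °C with compounds at up to 57 uM. SteadyGlo luminescence gave expression; GF-AFC fluorescence gave viability.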
mIDH1 inhibitor – qHTS for Inhibitors of mutant isocitrate dehydrogenase 1 (IDH1): qHTS. IDH1-R132H enzyme, NADPH consumption, diaphorase/resazurin fluorescence. Isocitrate dehydrogenase [NADP] cytoplasmic (Homo sapiens), O75874. AID 602179, 2012. actives 0.093% (n = 390,000). Potency, µM (titrated, usually from 76.6 µM), for inactives: top-dose activity change, negative = inhibition, usual class: inhibitors; also: potency is read from the fitted curve at half-maximal effect; % is scaled to controls: 0 for no effect and ±100 for the full control effect; nearly all actives have a fitted effect of over 65% in size
Target sequence (O75874 whole entry R132H, stated change not applied): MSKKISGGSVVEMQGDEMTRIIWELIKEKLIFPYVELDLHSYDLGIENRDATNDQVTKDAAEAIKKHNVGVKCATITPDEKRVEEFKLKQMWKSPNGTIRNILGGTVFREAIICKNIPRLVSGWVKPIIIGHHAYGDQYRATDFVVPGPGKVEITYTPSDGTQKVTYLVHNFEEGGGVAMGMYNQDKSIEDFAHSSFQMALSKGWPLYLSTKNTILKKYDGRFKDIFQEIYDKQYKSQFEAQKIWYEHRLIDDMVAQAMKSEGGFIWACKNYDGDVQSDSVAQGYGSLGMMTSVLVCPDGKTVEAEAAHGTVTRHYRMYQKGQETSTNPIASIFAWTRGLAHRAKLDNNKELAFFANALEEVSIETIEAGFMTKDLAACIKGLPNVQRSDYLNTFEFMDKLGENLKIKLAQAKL
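IDH1-R132H (0.5 ug/mL dispensed) in pH 7.5 Tris buffer was preincubated 30 min with compound, then given a substrate mix of 0.016 mM NADPH and 2 mM alpha-KG for 80 min at room temperature; remaining NADPH was read by diaphorase/resazurin fluorescence.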
* marks the source's active call; other numbers are inactive results; i = inactive; u = inconclusive; x = not tested or not shown; [ ] = remark or other dose. An excerpt weighted towards active compounds, which were near 2.2% of everything screened. Unless noted, calls follow the shape of the dose curve; as a rule, active = well fitted curve in the direction sought with a large enough effect; inconclusive = small, poorly fitted or top-dose-only effect, or another doubt; inactive = no such curve, though single readings can be large; an effect the other way counts as inactive or inconclusive.

SMILES | ATXN viability | HepG2 tox | TGFb inhibitor | LDHA block | ATXN2 expr inh | mIDH1 inhibitor
COc1ccc2cc3cc(C(=O)NCCN4CCN(c5ccccc5F)CC4)oc3nc2c1 | u | -6.6% | -8.1% | -3.0 | u | 6.6%
CC(O)C(NC(=O)OCc1ccccc1)C(=O)NCC(=O)NCC(=O)OCc1ccccc1 (centres undefined) | i | -1.7% | -1.1% | -1.9 | -12.3% | x
O=C(NCC(c1cccs1)N1CCOCC1)c1cc(=O)c2cc(Br)ccc2o1 (centres undefined) | x | x | x | -31.2* | x | x
CC(Oc1ccc2c(c1)c1ccnc3c4ccccc4c(=O)n2c13)C(=O)NCCN1CCOCC1 (centres undefined) | i | 11.2µM* | -0.5% | -1.0 | -2.4% | 0.9%
N#CC(C#N)=C1SC(=Nc2ccccc2)C(=Nc2ccccc2)N1c1ccccc1 | 26.7µM* | 10.9% | -3.5% | -4.1 | 26.7µM* | 1.6%
CCc1cccc2c(C(=O)COC(=O)CNS(=O)(=O)/C=C/c3ccc(C)cc3)c[nH]c12 | x | x | x | 11.0 | x | x
Nc1ccc2oc(CCc3ccccc3)nc2c1 | i | -13.5% | -15.5% | 16.6 | 51.1% | 8.3%
c1ccc(COc2cccc(CNC3CC3)c2)cc1 | x | x | x | -12.4 | x | x
O=C(Nc1cccs1)Nc1ccc(F)cc1F | i | -33.3% | -21.3% | -6.4 | 5.7% | -26.4%
O=C(CSc1ccccn1)Nc1nc2ccccc2s1 | i | 3.8% | -21.8% | 0.2 | 98.2% | 7.8%
CN1C(=O)c2ccccc2Sc2ccc(NC(=O)NCc3cccc(Cl)c3)cc21 | x | -56.7% | 10µM* | 6.5 | x | -3.7%
Cc1ccc(Cl)c(NC(=O)CSc2nnc(C)n2C)c1 | x | x | x | -20.7 | x | x
CC(C)(C)C(=O)NC(=S)NNC(=O)c1ccc(-c2ccccc2)cc1 | u | -51.5% | 10µM* | -2.0 | x | -0.9%
CCc1ccc(N2C(=O)CC(N3CCN(Cc4ccc5c(c4)OCO5)CC3)C2=O)cc1 (centres undefined) | i | -10.0% | -5.1% | -5.8 | -5.0% | 0.0%
Cc1ccc(Cn2ccsc2=NC(=O)CCl)cc1 | 0.794µM* | -113.0% | u | -0.6 | u | -2.0%
CCOc1ccc(N2CC(c3nc4ccccc4n3CCCCOc3ccc(OC)cc3)CC2=O)cc1 (centres undefined) | u | -32.4% | u | -4.1 | u | -13.4%
CN(C)c1ccc(-c2cc(O)c3ncccc3c2)cc1 | i | -35.6% | u | 7.8 | u | x
Cc1ccc(CN2CCC(c3cc(-c4ccc(Cl)cc4)n[nH]3)CC2)cc1 | u | 14.1µM* | 15.8µM* | 2.0 | 20µM* | 3.8%
CCCCCn1c(CN2CCN(c3cccc(Cl)c3)CC2)nc2c1c(=O)[nH]c(=O)n2C | u | -71.4% | u | 3.7 | 25.1µM* | -2.1%
CC(C)CC1C(=O)N(Cc2cn(CCC3OCCO3)nn2)CCS(=O)(=O)N1Cc1ccc(-c2ccccc2)cc1 (centres undefined) | u | -43.7% | u | 1.7 | u | -0.6%
Cc1ccc(NC(=O)CN2CCSc3ccc(S(=O)(=O)N4CCCC4)cc32)cc1C | 14.1µM* | 0.0% | u | -2.1 | -33.4% | 0.4%
COc1cn(CC(=O)Nc2ccc(C(N)=O)cc2)c(CSc2ccc(C)cc2)cc1=O | x | x | x | -1.4 | x | x
C=CCNC1=C2C[C@@H](C)C[C@H](OC)[C@@H](O)[C@@H](C)C=C(C)[C@H](OC(N)=O)[C@@H](OC)C=CC=C(C)C(=O)NC(=CC1=O)C2=O | x | x | x | x | 1.09µM* | x
Cc1noc(C)c1S(=O)(=O)N(C)CC(=O)Nc1ccccc1C(C)(C)C | x | x | x | -12.4 | x | x
Clc1nc(CN2CCCCC2)nc2sc3c(c12)CCCC3 | u | -38.8% | 25.1µM* | -2.9 | x | -4.9%
CCN1CCN(C(C)C(=O)NC2CCCCC2)CC1 (centres undefined) | i | 17.0% | -10.3% | -30.8* | x | 1.5%
